About 79,000 compounds went through this panel and 15% of them were active in at least one assay; those are over-represented in the sample as a whole. Active and inactive are the calls of the source. Rule as the data show it: active = growth inhibition above about 70%; inactive = the rest.
How the values were obtained:
[1] = NCI Yeast Anticancer Drug Screen. Data for the rad50 strain (AID 155);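 also: 0% = growth of vehicle-only cultures of the same strain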; conditions: S. cerevisiae rad50 strain growth inhibition; at 50.0 µM; active compounds read high
How it was run: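 Growth of the mutant yeast was measured after compound exposure and referenced to vehicle-treated cultures.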

[2] = NCI Yeast Anticancer Drug Screen. Data for the mec2-1 strain (AID 157); conditions: S. cerevisiae mec2-1 strain, at 50.0 µM, active compounds read high
How it was run: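 Compounds were applied to mec2-1 yeast cells. Their growth was then compared with that of vehicle-treated cultures to give growth inhibition.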

[3] = NCI Yeast Anticancer Drug Screen. Data for the sgs1 mgt1 strain (AID 161);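 also: 0% = growth of cultures given vehicle only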; conditions: S. cerevisiae sgs1 mgt1 strain, at 50.0 µM, active compounds read high
How it was run: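 Yeast cells carrying a defined DNA-repair defect were exposed to test compounds. Growth inhibition was measured relative to vehicle-treated controls.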

[4] = NCI Yeast Anticancer Drug Screen. Data for the cln2 rad14 strain (AID 165);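 also: 0% = growth equal to vehicle treated cultures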; conditions: S. cerevisiae cln2 rad14 strain, at 50.0 µM, active compounds read high
How it was run: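 Strain: cln2 rad14 yeast, altered in cell cycle control and DNA damage repair. Read-out: growth inhibition vs vehicle.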

[5] = NCI Yeast Anticancer Drug Screen. Data for the bub3 strain (AID 167); conditions: S. cerevisiae bub3 mutant strain, at 50.0 µM, active compounds read high
How it was run: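 Whole-cell yeast assay. The mutant strain was incubated with compounds, and growth inhibition was determined by comparison with vehicle-treated cells.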

[6] = NCI Yeast Anticancer Drug Screen. Data for the mlh1 rad18 strain (AID 175); conditions: S. cerevisiae mlh1 rad18 strain growth inhibition; at 50.0 µM; active compounds read high
How it was run: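 A repair-deficient yeast strain is exposed to test compound, and growth is scored relative to vehicle-treated controls.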

Measured: growth inhibition

O=S(=O)(Cc1ccccc1)CC(Br)CBr (configuration not stated)
active: [1] 82.9% | [2] 97.2% | [3] 96.1% | [5] 95.2% | [6] 97.2%
inactive: [4] 27.4%

CCOC(=O)C(O)Cc1ccc(N)cc1 (configuration not stated)
inactive: [1] 5.8% | [2] 12.2% | [3] 12.3% | [4] 9.85% | [5] 12.8% | [6] 2.85%

O=C(NC/C=C/Br)Oc1cccc2ccccc12
inactive: [1] -0.05% | [2] 18.6% | [3] 0.9% | [4] 36.8% | [5] 2.85% | [6] 11.3%

CCOP(=O)(OCC)C1(O)CC(n2cc(C)c(=O)[nH]c2=O)OC1CO (configuration not stated)
inactive: [1] 7.3% | [2] 59.1% | [3] -15.2% | [4] 27.1% | [5] -5.05% | [6] -37.7%

CCOC(=O)C(=CNC(=S)Nc1cc(C)ccc1C)C(=O)OCC
inactive: [1] -12.8% | [2] -38.5% | [3] -14.1% | [4] -19.1% | [5] -16.7% | [6] -1.85%

COC(=O)CC1C(=O)OC23CCC1C2(C)CCC1C3CCC2CC(OC(C)=O)CCC21C (configuration not stated)
active: [1] 87.4% | [2] 89.3% | [3] 90.5% | [4] 82% | [5] 87.5% | [6] 87.9%

CCOC(=O)CN1CC(C2=C(O)CN(CC(=O)OCC)C2=O)=CC1=O
inactive: [1] 0.75% | [2] 9.7% | [3] -12.6% | [4] 29.1% | [5] 9.55% | [6] -27%

Cc1cc2c(C)nn(Cc3ccc(Cl)cc3Cl)c2c(C#N)c1C
inactive: [1] 18.2% | [2] -14.8% | [3] 24.9% | [4] 20.1% | [5] 5.8% | [6] 31.6%

C1COCCN1.C1COCCN1.N.N.[Cl-].[Pt+2]
inactive: [1] -9.5% | [2] -5.4% | [3] -38.1% | [4] -14.2% | [5] -2.45% | [6] -14.8%

C=C(Cl)/C(=C\Cl)CCC(Cl)C(C)C (configuration not stated) (tested in a mixture with another compound)
active: [2] 78% | [3] 91% | [4] 72% | [5] 90.8% | [6] 89.3%
inactive: [1] 68.5%

COc1ccc2c(O)cc(C(=O)O)c(-c3ccccc3)c2c1
inactive: [1] -4.7% | [2] -12.8% | [3] -3.95% | [4] -17.5% | [5] 5.05% | [6] -22.6%

Cn1c(=O)n2n(c1=O)[C@@H](c1ccccc1)[C@H]2c1ccccc1
inactive: [1] 29.8% | [2] -45.4% | [3] -9.85% | [4] -5.85% | [5] 20.2% | [6] -59.3%

CCCOC(=O)O[C@H]1CC[C@@]2(C)C(=CC[C@H]3[C@@H]4CC[C@H]([C@H](C)CCCC(C)C)[C@@]4(C)CC[C@@H]32)C1
inactive: [1] -34.6% | [2] -31% | [3] -27.7% | [4] 3.9% | [5] -28.8% | [6] -34.4%

CC(C(N)=O)C(=O)c1ccccc1 (configuration not stated)
inactive: [1] 9.9% | [2] -12.4% | [3] -24.3% | [4] -7.15% | [5] -21.2% | [6] 0.15%

CC(O)C(O)C(O)C(O)C=O (configuration not stated)
inactive: [1] -13.2% | [2] -11.8% | [3] 3.8% | [4] 14.1% | [5] 7% | [6] -10.2%

CC1(c2ccccc2)OCCCO1
inactive: [1] -11.3% | [2] -7.15% | [3] -10.8% | [4] 0.65% | [5] -2.5% | [6] -0.8%

CC1(C)CCNc2ccccc2S1
inactive: [1] -0.55% | [2] 1.7% | [3] 2.05% | [4] -25.9% | [5] -11.1% | [6] -14.6%

NC(=O)C1OC1(c1ccccc1)c1ccccc1 (configuration not stated)
inactive: [1] 20.8% | [2] 5.2% | [3] 3.05% | [4] -2.1% | [5] 4.15% | [6] 3.15%

CCCCOC(=O)C(C)C(=O)CCC(C)CC (configuration not stated)
inactive: [1] 4.55% | [2] 2.6% | [3] -1.1% | [4] -7.05% | [5] 8.2% | [6] 3.85%

CCOC(=O)C(NC(=O)c1cccc(Cl)c1)(Nc1ccc(S(=O)(=O)Nc2cc(C)on2)cc1)C(F)(F)F (configuration not stated)
inactive: [1] 67.2% | [2] 69.3%
active: [3] 82.3% | [4] 84.7% | [5] 79.2% | [6] 91%

Cc1cc(C)c(NC(=O)C(C)(C)C)c(C)c1
inactive: [1] -7.15% | [2] -12.9% | [3] -17.7% | [4] -48.9% | [5] 10.2% | [6] -2.2%

CN1CCN(C(CO)Cc2ccccc2)CC1 (configuration not stated)
inactive: [1] 3.85% | [2] -10.1% | [3] -9.5% | [4] -15.8% | [5] 8.8% | [6] -7.4%

CC(=O)Nc1c(C)cccc1[N+](=O)[O-]
inactive: [1] 5.35% | [2] -14.2% | [3] 0% | [4] -17.6% | [5] 2.8% | [6] 3.65%

CC(=O)C(C(C)=O)C(C(C)=O)C(C)=O.[Cu]
inactive: [1] -26.8% | [2] -11.3% | [3] -21.1% | [4] -10.4% | [5] -18.4% | [6] -22.1%

O=C(/C=C/c1ccccc1)SCc1ccccc1
inactive: [1] -2.9% | [2] 14% | [3] 11.2% | [4] -2.1% | [5] -4.75% | [6] 2.35%

O=Cc1c2c(cc3c1CC1(C3)Cc3cc4c(c(C=O)c3C1)CCCC4)CCCC2
inactive: [1] 5.25% | [2] 11.6% | [3] 4.4% | [4] 25.3% | [5] 17.3% | [6] 25.1%

ClC(Cl)(Cl)SSC(=Nc1ccccc1)SSC(Cl)(Cl)Cl
inactive: [2] 21.4% | [3] 51.6% | [4] -0.8% | [5] 64.3% | [6] 69.5%
active: [1] 70.8%

O=[N+]([O-])c1ccccc1N=NNc1ccccc1[N+](=O)[O-]
inactive: [1] 9.65% | [2] -4% | [3] 1.9% | [4] -26.6% | [5] 3.1% | [6] 3%

Cc1ccc(S(=O)(=O)OC2CCCCCCCCCCC2=O)cc1 (configuration not stated)
inactive: [1] -3.55% | [2] 6.1% | [3] -7.1% | [4] -11.9% | [5] -0.2% | [6] 6.3%

O=C(O)/C=C1/CCC(=O)O1
inactive: [1] -5.25% | [2] -0.2% | [3] 0.05% | [4] 10.8% | [5] 20.1% | [6] -0.65%

CN1C(=O)C2C(C1=O)[C@H]1c3ccccc3C=CN1[C@@H]2C(=O)c1ccccc1 (some centres not stated)
inactive: [1] 13.2% | [2] 7.7% | [3] -0.25% | [4] 0.6% | [5] -3.8% | [6] 10.1%

CCCCOc1c(Cl)cc(Cl)cc1-c1ccccc1
inactive: [1] 14.7% | [2] 9.6% | [3] 2.55% | [4] -18.2% | [5] 18.5% | [6] 2.25%

COCOc1c(OC)c(C2(O)C(=O)N(C)c3ccccc32)c(OCOC)c(OC)c1C1(O)C(=O)N(C)c2ccccc21 (configuration not stated)
inactive: [1] 0.9% | [2] 13.8% | [3] -14.9% | [4] -3.9% | [5] 0% | [6] 15.4%

Cc1ccc(S(=O)(=O)N(CCOc2c3occc3cc3ccc(=O)oc23)CCN(CCN(CCOc2c3occc3cc3ccc(=O)oc23)S(=O)(=O)c2ccc(C)cc2)S(=O)(=O)c2ccc(C)cc2)cc1
inactive: [1] -10.2% | [2] -11.7% | [3] -14.4% | [4] -31.6% | [5] -21.1% | [6] -6.8%

CC1=C2C(C)CC3OC(=O)C(C)C3C(O)C2CC1=O (configuration not stated)
inactive: [1] 5.8% | [2] -7.5% | [3] 1.2% | [4] -40.8% | [5] -8% | [6] -5.75%

CCOC(=O)C(=CN1C/C(=C/C(C)=C/c2ccccc2)SC1=S)C(=O)OCC
inactive: [1] -12.1% | [2] 28.9% | [3] 11.7% | [4] -20.9% | [5] 17.9% | [6] 4.85%

O=C(O)c1cccc(S(=O)(=O)NN2C(=O)CSC2c2ccccc2Cl)c1 (configuration not stated)
inactive: [1] 28.5% | [2] -3.95% | [3] 2.85% | [4] 5.9% | [5] 12.7% | [6] 28.7%
